Pf growth 48h: P. falciparum growth inhibition at 48 hours (one generation). P. falciparum luciferase growth in erythrocytes, 48 h. Potency, µM (series often up to 28.7 µM), for inactives: at the top dose activity change, negative = inhibition, most hits filed as inhibitors. 310,000 tested, 5.9% active; note: % is set by controls: 0 for no effect and ±100 for the full control effect
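Compounds are pin-transferred into medium, infected erythrocytes (2% hematocrit, 0.1% parasitemia final) are added, and plates sit one parasite generation at 37 C in 5% CO2. Detection reagent is then added and luminescence measured.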
Pf growth 96h: P. falciparum growth inhibition at 96 hour, primary screen for plastid delayed-death inhibitors; P. falciparum luciferase reporter growth, 96 h; AID 504834; 320,000 tested, 6.9% active; Potency, µM (top dose mostly 28.7 µM), for inactives: at the top dose activity change, negative = inhibition, most hits filed as inhibitors; note: % is set by controls: 0 for no effect and ±100 for the full control effect
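P. falciparum expressing integrated firefly luciferase grown in erythrocytes (2% hematocrit, 0.05% parasitemia final) with compounds for 96 hours at 37 C, 5% CO2. Growth inhibition read as loss of luminescence after adding luciferase detection reagent.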
AmpC no deterg: inhibitors of E. coli AmpC beta-lactamase without detergent; P00811; AmpC nitrocefin hydrolysis, absorbance 480 nm, 0.0001% Triton; Potency, µM (doses to about 57.1 µM), for inactives: top-dose activity change, negative = inhibition, most hits filed as inhibitors; 330,000 tested, 0.52% active; AID 485341;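 note: plate controls were no compound for no effect and no enzyme for full effect; nearly all actives have a fitted effect of over 20% in size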
Target sequence (P00811 whole entry, looked up): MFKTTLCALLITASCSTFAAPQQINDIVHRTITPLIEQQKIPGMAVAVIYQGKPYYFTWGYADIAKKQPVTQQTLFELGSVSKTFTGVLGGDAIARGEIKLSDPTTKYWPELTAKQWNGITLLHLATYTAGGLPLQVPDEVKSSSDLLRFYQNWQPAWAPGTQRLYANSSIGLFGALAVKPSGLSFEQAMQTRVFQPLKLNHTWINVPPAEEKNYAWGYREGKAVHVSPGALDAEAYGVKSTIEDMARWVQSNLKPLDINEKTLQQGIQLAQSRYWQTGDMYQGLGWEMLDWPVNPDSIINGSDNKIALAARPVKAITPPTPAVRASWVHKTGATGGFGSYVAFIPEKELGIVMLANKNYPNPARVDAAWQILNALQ
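20 mM phosphate pH 7.0 + 0.01% (detergent screen) or 0.0001% Triton X-100; 5.3 nM AmpC reagent; cpd preinc 15 min RT; nitrocefin (800 uM stock) to start; A480 q20 s × 4 min; Activity was normalised to no-enzyme and no-compound control wells.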
Sm TGR block: blocks Schistosoma mansoni thioredoxin glutathione reductase; Q962Y6; purified TGR, DTNB reduction, TNB absorbance 405 nm; Potency, µM (series often up to 114 µM), for inactives: at the top dose activity change, negative = inhibition, usual class: inhibitors; 360,000 tested, 3% active; AID 485364; note: % is set by controls: 0 for no effect and ±100 for the full control effect; nearly all actives have a fitted effect of over 60% in size
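First, TGR (20 nM dispensed) and NADPH were mixed with compound. Second, a 15 min room-temperature incubation followed. Third, further NADPH and then DTNB were added to start the reaction. Finally, TNB absorbance was monitored kinetically.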
SARS PLP yeast: blocks SARS-CoV papain-like protease in a yeast assay. S. cerevisiae expressing SARS-CoV PLpro, growth rescue. Potency, µM (series often up to 32.9 µM), for inactives: at the top dose activity, positive = growth rescue, hits mostly activators. 330,000 tested, 0.19% active. AID 485353; calls by dose curve; note: 0% is about no effect; nearly all actives have a fitted effect of over 55% in size
AmpC inh detg: inhibitors of E. coli AmpC beta-lactamase with detergent | P00811 | AmpC hydrolysis of nitrocefin, absorbance 480 nm, 0.01% Triton | Potency, µM (top dose mostly 114 µM), inactives show at the top dose activity change, negative = inhibition, most hits filed as inhibitors | 370,000 tested, 0.041% active | AID 485294;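 note: 0% = no-compound wells and -100% = no-enzyme wells; nearly all actives have a fitted effect of over 25% in size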
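AmpC (5.3 nM in the dispensed reagent) in 20 mM phosphate pH 7.0 with 0.01% (detergent screen) or 0.0001% Triton X-100 was preincubated with compounds for 15 min at room temperature. Nitrocefin was then added from an 800 uM solution, and hydrolysis was followed at 480 nm.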
Starred values were filed as active, the others as inactive; ? = inconclusive; · = no result given; [ ] = dose if it differs, or a comment. A selection: hits, their analogues and other compounds. The true share with any hit is near 12%. Unless noted, calls come from the whole dose curve; as a rule, active = well fitted curve in the direction sought with a large enough effect; inconclusive = small, poorly fitted or top-dose-only effect, or another doubt; inactive = no such curve, though single readings can be large; an effect the other way counts as inactive or inconclusive. Potency is the fitted concentration of half-maximal effect.

SMILES	Pf growth 48h	Pf growth 96h	AmpC no deterg	Sm TGR block	SARS PLP yeast	AmpC inh detg
CC(CC(=O)N1CCN(S(=O)(=O)c2ccc(Cl)cc2)CC1)n1cncn1 (centres undefined)	-5%	30%	151%	-4%	-1%	-6%
COc1ccc(CCC(=O)Nc2cccc(S(=O)(=O)N3CCCCCC3)c2)cc1	?	0%	-42%	0%	-3%	-17%
COc1ccc(OC)c(/C=N/NC(=O)c2ccc3nc[nH]c3c2)c1	38%	39%	-28%	20%	0%	-1%
O=C1CN(C(=O)c2ccc(S(=O)(=O)N3CCCC3)cc2)C(c2ccccc2)c2cc(Br)ccc2N1 (centres undefined)	·	·	·	5%	·	6%
O=[N+]([O-])c1ccc(/C=N/Nc2nc(NCc3ccccc3)nc(N3CCOCC3)n2)cc1	13µM*	16%	-31%	2%	1%	4%
CCCCCCSc1cccc(-c2nc3ccc(C)cn3c2NCc2ccccc2)c1	?	12µM*	-7%	-2%	5%	-2%
COc1ccc(-c2noc(-c3ccc(N4CCCC4)c([N+](=O)[O-])c3)n2)cc1	·	·	·	3%	·	14%
Cc1ccc(C)c(C(=O)NCc2ccncc2)c1	-18%	4%	-15%	-4%	3%	-3%
CN1CCO[C@H](c2ccccc2)c2ccccc2C1	-4%[12.8 µM]	-17%[12.8 µM]	·	·	·	·
COc1ccccc1NS(=O)(=O)c1ccc(C)c(C(=O)NCCCN2CCCC2=O)c1	?	?	3%	-2%	-9%	?
CCc1cc2c(=O)n(Cc3ccccc3)c(SC3CCOC3=O)nc2s1 (centres undefined)	-15%	61%	-56%	-6%	1%	-1%
CCC(C)N(C(=O)COc1ccccc1C(=O)NCc1ccccc1)C1CCS(=O)(=O)C1 (centres undefined)	?	9.3µM*	0%	3%	0%	3%
Cc1ccc(C#CC[N+](C)(C)CC#Cc2ccccc2)cc1	2.3µM*	5.9µM*	151%	·	0%	-6%
COC(=O)c1ccccc1NC(=O)C1CC(c2ccc(F)cc2)=NO1 (centres undefined)	28%	10µM*	-9%	?	10%	?
Cc1ccc(-c2cc(C(F)(F)F)nc(SCC(=O)c3cccc([N+](=O)[O-])c3)n2)cc1	?	13µM*	-25%	2%	-5%	-5%
NNC(=O)CSc1c(-c2cccs2)[nH]c2ccccc12	-17%	-10%	14µM*	-24%	6%	?
Cc1cc(C)c2nc(C(F)(F)F)c(C#N)c(N)c2c1	·	44%	-16%	9%	2%	-4%
CCOc1ccc(/C=C/c2c([N+](=O)[O-])c(=O)n(C)c(=O)n2C)cc1	?	1%	4%	1%	-1%	-2%
Cc1c(Cl)cccc1NC(=S)NCCc1ccccn1	-5%	?	-28%	1%	0%	-2%
O=C(O)CN1C(=O)/C(=C\c2cn(-c3ccccc3)nc2-c2ccccc2)SC1=S	-47%	?	-34%	2%	1%	-8%
CCCNC(=O)Cn1nc(C(F)(F)F)c2c1CCCC2	8%	18%	-21%	-10%	-10%	1%
COc1ccc(Nc2ncc3c(n2)CC(c2ccc(OC)cc2)CC3=O)cc1 (centres undefined)	?	9.3µM*	-9%	-1%	-2%	?
Cc1ccc2cc(CN(Cc3ccco3)C(=O)NCc3ccccc3)c(=O)[nH]c2c1C	-29%	12µM*	-5%	4%	8%	?
Cc1ccccc1NC(=O)CN1C(=S)NC(C)(C)CC1C (centres undefined)	10%	?	-23%	3%	0%	-5%
Cc1ccccc1-c1ccc(/C=C2/SC(N3CCOCC3)=NC2=O)o1	10µM*	?	2%	?	0%	-6%
CCOC(=O)c1cccc(NS(=O)(=O)c2cnc[nH]2)c1	6%	?	-13%	-18%	5%	-2%
COc1ccc(OC)c(-c2csc(NC(=O)c3ccc(F)cc3)n2)c1	?	?	-21%	14%	-8%	-3%
Cc1cccc(C)c1NC(=O)COC(=O)c1cccc2c1C(=O)c1ccccc1C2=O	10%	-17%	-2%	5%	28%	6%

Screening data: PubChem, National Center for Advancing Translational Sciences (NCATS)
